Assay results published in ChEMBL document CHEMBL2218924, “A broad activity screen in support of a chemogenomic map for kinase signalling research and drug discovery” (Biochem J, 2013).

Tests used:
[1] = biological target: T1, Interleukin-1 receptor-associated kinase 4 (Homo sapiens) (UniProt Q9NWZ3); conditions: at 1 µM
T1 sequence (whole entry): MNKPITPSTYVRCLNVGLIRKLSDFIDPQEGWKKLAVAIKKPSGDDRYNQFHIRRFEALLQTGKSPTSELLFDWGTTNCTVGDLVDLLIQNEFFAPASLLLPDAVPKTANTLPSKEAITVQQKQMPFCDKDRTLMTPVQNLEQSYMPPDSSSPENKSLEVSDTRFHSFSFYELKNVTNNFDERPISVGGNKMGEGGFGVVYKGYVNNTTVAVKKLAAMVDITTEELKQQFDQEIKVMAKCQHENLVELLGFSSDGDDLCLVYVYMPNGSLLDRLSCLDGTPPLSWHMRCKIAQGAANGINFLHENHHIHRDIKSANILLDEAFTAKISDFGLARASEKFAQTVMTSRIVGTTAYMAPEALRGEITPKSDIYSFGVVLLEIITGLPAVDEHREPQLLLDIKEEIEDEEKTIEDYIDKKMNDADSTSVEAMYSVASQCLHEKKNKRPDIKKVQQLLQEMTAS

[2] = biological target: T1, Interleukin-1 receptor-associated kinase 4 (Homo sapiens); conditions: at 10 µM
[3] = biological target: Insulin receptor-related protein (Homo sapiens) (UniProt P14616); conditions: at 1 µM
Insulin receptor-related protein (Homo sapiens), sequence (P14616 27-742 limits assumed): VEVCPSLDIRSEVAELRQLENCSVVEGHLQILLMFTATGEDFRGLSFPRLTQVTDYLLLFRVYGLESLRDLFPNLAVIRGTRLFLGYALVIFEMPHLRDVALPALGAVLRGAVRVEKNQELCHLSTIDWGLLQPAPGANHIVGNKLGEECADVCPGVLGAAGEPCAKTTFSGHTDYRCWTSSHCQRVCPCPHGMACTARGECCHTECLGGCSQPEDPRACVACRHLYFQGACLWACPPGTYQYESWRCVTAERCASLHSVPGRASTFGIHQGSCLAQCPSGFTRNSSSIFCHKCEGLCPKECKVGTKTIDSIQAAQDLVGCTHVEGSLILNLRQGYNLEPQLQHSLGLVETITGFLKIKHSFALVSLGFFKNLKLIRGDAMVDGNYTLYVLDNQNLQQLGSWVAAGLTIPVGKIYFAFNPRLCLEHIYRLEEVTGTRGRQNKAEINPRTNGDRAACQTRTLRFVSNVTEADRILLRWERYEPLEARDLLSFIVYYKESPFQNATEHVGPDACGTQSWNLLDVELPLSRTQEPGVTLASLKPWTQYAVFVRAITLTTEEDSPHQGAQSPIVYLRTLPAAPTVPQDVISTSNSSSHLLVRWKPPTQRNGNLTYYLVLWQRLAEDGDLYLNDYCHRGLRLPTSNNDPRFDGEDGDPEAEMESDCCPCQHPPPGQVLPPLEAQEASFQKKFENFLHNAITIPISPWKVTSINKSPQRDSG
Insulin receptor-related protein (Homo sapiens), sequence (P14616 747-1297 limits assumed): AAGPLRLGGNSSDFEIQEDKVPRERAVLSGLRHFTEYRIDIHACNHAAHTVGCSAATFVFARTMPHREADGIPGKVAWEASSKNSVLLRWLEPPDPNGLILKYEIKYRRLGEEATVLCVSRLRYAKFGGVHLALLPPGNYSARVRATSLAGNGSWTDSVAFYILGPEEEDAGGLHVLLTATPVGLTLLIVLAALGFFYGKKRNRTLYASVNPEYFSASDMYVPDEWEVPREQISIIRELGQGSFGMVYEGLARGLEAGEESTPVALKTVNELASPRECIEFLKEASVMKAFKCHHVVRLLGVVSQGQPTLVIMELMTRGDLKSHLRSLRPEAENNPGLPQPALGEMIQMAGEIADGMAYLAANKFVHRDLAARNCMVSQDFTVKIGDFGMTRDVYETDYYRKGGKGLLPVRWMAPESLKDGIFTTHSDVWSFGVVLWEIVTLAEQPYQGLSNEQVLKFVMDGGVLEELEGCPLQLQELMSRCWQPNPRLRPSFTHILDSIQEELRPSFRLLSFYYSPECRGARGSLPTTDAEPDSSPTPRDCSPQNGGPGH

[4] = biological target: Insulin receptor-related protein (Homo sapiens) (UniProt P14616); conditions: at 10 µM
[5] = biological target: T2, Tyrosine-protein kinase ITK/TSK (Homo sapiens) (UniProt Q08881); conditions: at 1 µM
T2 sequence (whole entry): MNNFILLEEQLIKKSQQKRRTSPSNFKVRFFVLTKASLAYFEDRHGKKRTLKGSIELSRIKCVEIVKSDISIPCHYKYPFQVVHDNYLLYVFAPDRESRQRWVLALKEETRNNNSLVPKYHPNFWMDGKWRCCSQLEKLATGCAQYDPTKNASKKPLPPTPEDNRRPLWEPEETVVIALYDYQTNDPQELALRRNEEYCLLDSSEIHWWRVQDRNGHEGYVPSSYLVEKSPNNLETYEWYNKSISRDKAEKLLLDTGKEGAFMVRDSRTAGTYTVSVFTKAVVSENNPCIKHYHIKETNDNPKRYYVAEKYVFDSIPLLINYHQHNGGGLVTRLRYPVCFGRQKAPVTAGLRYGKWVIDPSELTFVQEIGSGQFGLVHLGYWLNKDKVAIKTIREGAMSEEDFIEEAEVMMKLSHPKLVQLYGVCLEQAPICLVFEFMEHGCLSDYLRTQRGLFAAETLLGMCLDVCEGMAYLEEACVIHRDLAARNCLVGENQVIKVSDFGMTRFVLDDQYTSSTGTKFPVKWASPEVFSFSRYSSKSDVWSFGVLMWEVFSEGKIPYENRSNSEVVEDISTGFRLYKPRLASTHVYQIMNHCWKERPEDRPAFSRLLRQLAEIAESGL

[6] = biological target: T2, Tyrosine-protein kinase ITK/TSK (Homo sapiens); conditions: at 10 µM
[7] = biological target: Tyrosine-protein kinase JAK2 (Homo sapiens) (UniProt O60674); conditions: at 1 µM
Tyrosine-protein kinase JAK2 (Homo sapiens), sequence (O60674 whole entry): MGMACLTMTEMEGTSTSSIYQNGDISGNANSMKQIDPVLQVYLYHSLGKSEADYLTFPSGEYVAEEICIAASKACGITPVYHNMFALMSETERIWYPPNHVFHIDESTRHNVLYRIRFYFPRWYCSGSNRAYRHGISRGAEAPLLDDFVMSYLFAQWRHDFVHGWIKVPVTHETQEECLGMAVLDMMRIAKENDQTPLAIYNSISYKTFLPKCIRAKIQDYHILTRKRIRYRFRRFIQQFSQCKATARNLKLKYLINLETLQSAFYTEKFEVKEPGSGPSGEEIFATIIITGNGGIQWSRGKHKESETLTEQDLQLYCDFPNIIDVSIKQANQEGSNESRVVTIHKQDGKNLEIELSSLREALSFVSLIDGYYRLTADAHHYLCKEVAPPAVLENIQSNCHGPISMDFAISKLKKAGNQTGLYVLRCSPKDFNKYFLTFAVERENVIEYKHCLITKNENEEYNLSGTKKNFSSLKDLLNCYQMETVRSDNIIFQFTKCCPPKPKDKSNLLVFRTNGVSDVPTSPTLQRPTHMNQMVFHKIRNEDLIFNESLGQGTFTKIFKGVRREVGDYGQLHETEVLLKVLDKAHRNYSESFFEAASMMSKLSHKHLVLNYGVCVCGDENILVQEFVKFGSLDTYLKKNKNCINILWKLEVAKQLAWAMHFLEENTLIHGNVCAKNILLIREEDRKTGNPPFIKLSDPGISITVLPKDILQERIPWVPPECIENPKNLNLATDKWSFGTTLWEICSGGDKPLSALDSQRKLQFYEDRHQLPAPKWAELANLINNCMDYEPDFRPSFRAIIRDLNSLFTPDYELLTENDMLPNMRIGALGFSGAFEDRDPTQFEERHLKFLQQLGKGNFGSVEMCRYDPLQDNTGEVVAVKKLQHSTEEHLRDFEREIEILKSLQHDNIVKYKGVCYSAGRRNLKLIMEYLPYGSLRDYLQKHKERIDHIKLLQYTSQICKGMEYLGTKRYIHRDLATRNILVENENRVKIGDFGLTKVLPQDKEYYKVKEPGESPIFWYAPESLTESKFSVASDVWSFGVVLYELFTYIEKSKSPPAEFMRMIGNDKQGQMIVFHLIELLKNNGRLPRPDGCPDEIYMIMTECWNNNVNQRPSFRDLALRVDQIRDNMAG

[8] = biological target: Tyrosine-protein kinase JAK2 (Homo sapiens) (UniProt O60674); conditions: at 10 µM
[9] = biological target: T3, Tyrosine-protein kinase JAK3 (Homo sapiens) (UniProt P52333); conditions: at 1 µM
T3 sequence (whole entry): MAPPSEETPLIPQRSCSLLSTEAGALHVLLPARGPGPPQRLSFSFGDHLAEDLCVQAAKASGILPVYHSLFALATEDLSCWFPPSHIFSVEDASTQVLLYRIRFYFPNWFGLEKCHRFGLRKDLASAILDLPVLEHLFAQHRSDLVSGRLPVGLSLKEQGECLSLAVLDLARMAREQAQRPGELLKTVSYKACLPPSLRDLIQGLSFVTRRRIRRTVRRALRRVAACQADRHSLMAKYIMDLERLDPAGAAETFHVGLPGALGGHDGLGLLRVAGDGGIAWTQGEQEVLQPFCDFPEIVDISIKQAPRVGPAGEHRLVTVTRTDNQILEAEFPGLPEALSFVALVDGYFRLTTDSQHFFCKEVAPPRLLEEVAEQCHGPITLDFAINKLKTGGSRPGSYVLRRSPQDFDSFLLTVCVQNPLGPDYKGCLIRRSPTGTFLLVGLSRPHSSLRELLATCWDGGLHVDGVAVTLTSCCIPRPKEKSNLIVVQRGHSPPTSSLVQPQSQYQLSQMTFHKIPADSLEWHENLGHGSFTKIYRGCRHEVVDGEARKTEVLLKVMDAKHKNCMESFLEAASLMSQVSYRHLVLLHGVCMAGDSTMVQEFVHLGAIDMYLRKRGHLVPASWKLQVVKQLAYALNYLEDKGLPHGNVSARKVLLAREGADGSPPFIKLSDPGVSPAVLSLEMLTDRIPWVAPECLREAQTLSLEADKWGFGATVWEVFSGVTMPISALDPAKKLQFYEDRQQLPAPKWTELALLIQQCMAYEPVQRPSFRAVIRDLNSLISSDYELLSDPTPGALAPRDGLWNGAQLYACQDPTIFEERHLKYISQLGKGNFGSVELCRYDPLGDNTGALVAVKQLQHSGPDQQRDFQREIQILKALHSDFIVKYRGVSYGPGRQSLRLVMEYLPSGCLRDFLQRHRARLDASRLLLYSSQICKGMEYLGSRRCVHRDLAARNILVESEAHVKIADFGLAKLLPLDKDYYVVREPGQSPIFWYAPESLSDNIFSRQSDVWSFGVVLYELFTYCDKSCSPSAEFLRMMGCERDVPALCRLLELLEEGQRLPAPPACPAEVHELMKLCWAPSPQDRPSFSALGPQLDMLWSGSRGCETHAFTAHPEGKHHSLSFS

[10] = biological target: T3, Tyrosine-protein kinase JAK3 (Homo sapiens); conditions: at 10 µM
[11] = biological target: Mitogen-activated protein kinase 8 (Homo sapiens) (UniProt P45983); conditions: at 1 µM
Mitogen-activated protein kinase 8 (Homo sapiens), sequence (P45983 whole entry): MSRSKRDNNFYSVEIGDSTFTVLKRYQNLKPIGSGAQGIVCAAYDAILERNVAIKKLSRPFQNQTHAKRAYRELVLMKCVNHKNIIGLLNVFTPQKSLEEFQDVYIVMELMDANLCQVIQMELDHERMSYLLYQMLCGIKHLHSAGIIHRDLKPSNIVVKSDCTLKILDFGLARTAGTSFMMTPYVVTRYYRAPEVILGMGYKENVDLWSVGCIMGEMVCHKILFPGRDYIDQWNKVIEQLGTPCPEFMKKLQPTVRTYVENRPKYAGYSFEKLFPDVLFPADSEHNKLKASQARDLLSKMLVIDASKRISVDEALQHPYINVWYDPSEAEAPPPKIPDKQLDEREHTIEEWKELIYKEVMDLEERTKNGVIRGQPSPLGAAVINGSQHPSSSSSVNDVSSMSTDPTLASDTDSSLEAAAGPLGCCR

[12] = biological target: Mitogen-activated protein kinase 8 (Homo sapiens) (UniProt P45983); conditions: at 10 µM
[13] = biological target: Mitogen-activated protein kinase 9 (Homo sapiens) (UniProt P45984); conditions: at 1 µM
Mitogen-activated protein kinase 9 (Homo sapiens), sequence (P45984 whole entry, looked up): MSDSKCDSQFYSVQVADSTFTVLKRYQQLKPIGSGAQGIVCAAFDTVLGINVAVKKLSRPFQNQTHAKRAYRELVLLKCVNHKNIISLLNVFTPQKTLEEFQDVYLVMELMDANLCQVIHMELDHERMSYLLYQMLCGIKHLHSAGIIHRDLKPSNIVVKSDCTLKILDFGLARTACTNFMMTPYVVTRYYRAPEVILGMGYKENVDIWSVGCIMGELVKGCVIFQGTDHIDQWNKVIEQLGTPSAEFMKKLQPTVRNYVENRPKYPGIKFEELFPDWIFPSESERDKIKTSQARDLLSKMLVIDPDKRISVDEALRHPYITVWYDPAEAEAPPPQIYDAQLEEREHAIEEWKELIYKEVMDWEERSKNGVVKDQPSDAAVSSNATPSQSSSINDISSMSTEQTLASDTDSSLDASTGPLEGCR

[14] = biological target: Mitogen-activated protein kinase 9 (Homo sapiens) (UniProt P45984); conditions: at 10 µM
[15] = biological target: Mitogen-activated protein kinase 10 (Homo sapiens) (UniProt P53779); conditions: at 1 µM
Mitogen-activated protein kinase 10 (Homo sapiens), sequence (P53779 whole entry): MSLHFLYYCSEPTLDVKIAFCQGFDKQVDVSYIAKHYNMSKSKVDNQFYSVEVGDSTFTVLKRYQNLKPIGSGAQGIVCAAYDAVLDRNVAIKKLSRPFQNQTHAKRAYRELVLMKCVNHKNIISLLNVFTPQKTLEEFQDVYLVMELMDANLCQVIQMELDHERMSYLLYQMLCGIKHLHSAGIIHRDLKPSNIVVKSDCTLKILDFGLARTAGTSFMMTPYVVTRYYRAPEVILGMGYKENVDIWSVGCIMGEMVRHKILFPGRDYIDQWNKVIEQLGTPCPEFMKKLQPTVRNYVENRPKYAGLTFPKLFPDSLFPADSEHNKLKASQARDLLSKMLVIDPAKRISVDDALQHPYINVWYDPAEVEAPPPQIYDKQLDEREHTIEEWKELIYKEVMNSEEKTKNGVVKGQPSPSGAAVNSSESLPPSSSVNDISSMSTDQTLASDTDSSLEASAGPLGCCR

[16] = biological target: Mitogen-activated protein kinase 10 (Homo sapiens) (UniProt P53779); conditions: at 10 µM
[17] = biological target: Vascular endothelial growth factor receptor 2 (Homo sapiens) (UniProt P35968); conditions: at 1 µM
Vascular endothelial growth factor receptor 2 (Homo sapiens), sequence (P35968 whole entry, the tested form may be a part): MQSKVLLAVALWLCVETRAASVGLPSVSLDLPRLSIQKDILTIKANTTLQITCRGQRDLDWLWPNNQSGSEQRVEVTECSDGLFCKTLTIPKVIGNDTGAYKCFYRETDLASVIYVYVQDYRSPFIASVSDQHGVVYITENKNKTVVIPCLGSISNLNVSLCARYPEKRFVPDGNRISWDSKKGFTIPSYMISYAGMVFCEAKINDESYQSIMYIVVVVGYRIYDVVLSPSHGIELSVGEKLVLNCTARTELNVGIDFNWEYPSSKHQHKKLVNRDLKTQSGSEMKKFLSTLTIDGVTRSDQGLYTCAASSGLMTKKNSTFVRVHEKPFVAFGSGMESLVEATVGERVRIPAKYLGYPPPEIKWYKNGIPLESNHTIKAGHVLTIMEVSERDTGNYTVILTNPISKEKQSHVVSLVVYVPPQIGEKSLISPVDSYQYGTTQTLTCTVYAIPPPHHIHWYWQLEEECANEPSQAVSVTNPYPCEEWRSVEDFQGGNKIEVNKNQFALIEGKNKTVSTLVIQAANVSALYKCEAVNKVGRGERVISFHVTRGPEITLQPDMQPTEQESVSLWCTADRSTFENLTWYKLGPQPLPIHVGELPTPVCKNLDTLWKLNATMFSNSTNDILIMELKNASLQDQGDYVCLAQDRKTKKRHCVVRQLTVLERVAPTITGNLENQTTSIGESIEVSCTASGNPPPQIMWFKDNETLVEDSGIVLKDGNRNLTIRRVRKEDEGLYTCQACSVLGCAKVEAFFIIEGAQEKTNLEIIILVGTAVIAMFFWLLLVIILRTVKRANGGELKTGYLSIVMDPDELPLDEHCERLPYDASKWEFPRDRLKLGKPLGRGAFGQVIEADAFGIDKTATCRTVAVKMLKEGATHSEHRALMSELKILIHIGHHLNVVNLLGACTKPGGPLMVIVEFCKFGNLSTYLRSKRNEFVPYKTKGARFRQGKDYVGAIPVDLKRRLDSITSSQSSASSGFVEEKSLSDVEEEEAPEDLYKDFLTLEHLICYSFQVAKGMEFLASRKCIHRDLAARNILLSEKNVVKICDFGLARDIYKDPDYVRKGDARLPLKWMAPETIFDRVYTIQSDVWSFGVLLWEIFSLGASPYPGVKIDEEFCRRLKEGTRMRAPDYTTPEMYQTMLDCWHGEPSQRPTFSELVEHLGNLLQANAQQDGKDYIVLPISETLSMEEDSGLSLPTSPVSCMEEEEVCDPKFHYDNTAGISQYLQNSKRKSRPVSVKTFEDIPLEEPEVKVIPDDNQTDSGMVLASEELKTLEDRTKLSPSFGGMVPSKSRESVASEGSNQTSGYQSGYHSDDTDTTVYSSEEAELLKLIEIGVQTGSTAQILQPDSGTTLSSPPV

[18] = biological target: Vascular endothelial growth factor receptor 2 (Homo sapiens) (UniProt P35968); conditions: at 10 µM
[19] = biological target: LIM domain kinase 1 (Homo sapiens) (UniProt P53667); conditions: at 1 µM
[20] = biological target: LIM domain kinase 1 (Homo sapiens) (UniProt P53667); conditions: at 10 µM

| Compound | residual activity [1] | residual activity [2] | residual activity [3] | residual activity [4] | residual activity [5] | residual activity [6] | residual activity [7] | residual activity [8] | residual activity [9] | residual activity [10] | residual activity [11] | residual activity [12] | residual activity [13] | residual activity [14] | residual activity [15] | residual activity [16] | residual activity [17] | residual activity [18] | residual activity [19] | residual activity [20] |
| --- | --- | --- | --- | --- | --- | --- | --- | --- | --- | --- | --- | --- | --- | --- | --- | --- | --- | --- | --- | --- |
| O=C1Nc2ccc3ncsc3c2/C1=C/c1c[nH]cn1 | 41% | 15% | 119% | 36% | 67% | 21% | 59% | 18% | 16% | 3% | 63% | 22% | 71% | 16% | 20% | 20% | 2% | 0% | 55% | 10% |
| N/C(=N\[N+](=O)[O-])N/N=C\c1ccc(-c2cccc([N+](=O)[O-])c2)o1 | 100% | 85% |  |  |  |  | 86% | 85% |  |  |  |  | 100% | 98% | 95% | 79% | 92% | 84% |  |  |
| O=c1[nH]c2ccccc2n1C1CCN(Cc2ccc(-c3nc4cc5[nH]cnc5cc4nc3-c3ccccc3)cc2)CC1 | 106% | 93% | 124% | 95% | 99% | 95% | 120% | 107% | 110% | 126% | 110% | 86% | 104% | 101% | 105% | 69% | 107% | 90% | 115% | 97% |
| C[S+]([O-])c1ccc(-c2nc(-c3ccc(F)cc3)c(-c3ccncc3)[nH]2)cc1 (stereo not given) | 113% | 86% | 109% | 56% | 100% | 104% | 112% | 119% | 107% | 112% | 111% | 95% | 74% | 30% |  |  | 107% | 60% | 110% | 82% |
| COc1cc(OC)c(/C=C2\C(=O)Nc3ccccc32)c(OC)c1 | 81% | 75% | 101% | 98% | 101% | 93% |  | 94% | 105% | 100% |  |  | 89% | 88% | 85% | 103% | 96% | 91% | 83% | 83% |
| c1cc(-c2cnn3cc(-c4ccc(OCCN5CCCCC5)cc4)cnc23)ccn1 | 81% | 18% |  |  | 54% | 9% |  |  |  |  | 117% | 106% |  |  |  | 82% | 4% | 1% |  | 27% |
| CCn1cnc2c(Nc3cccc(Cl)c3)nc(N[C@@H]3CCCC[C@@H]3N)nc21 | 85% | 23% |  |  | 89% | 39% | 116% | 78% | 112% | 119% |  |  |  |  | 91% | 84% | 85% | 45% | 89% | 63% |
| O=C1NC(=O)c2c1c1c3ccccc3n3c1c1c2c2ccccc2n1C1CCC3O1 | 38% | 18% | 74% | 63% | 88% | 70% | 86% | 82% | 8% | 9% |  |  |  |  | 63% | 56% | 38% | 18% |  |  |
| COc1ccc2c(c1)/C(=C/c1cnc[nH]1)C(=O)N2 |  |  |  |  |  | 42% |  | 29% | 48% | 10% |  |  | 82% | 47% | 80% | 27% | 47% | 3% |  | 48% |
| COC(=O)[C@@]1(O)C[C@H]2O[C@]1(C)n1c3ccccc3c3c4c(c5c6ccccc6n2c5c31)C(=O)NC4 | -2% | 0% | 6% | 1% | 15% | 1% | 2% | -1% | 0% | 0% | -12% | -20% | 5% | -11% | -3% | -1% | 3% | 0% | 6% | 3% |
| O=[N+]([O-])/C=C/c1ccc2c(c1)OCO2 | 116% | 107% | 106% | 82% | 105% | 100% | 73% | 118% | 114% | 108% | 120% | 102% | 99% | 103% | 88% | 92% | 101% | 85% | 114% | 97% |
| COc1cc2ncnc(Nc3ccc(OCc4ccccc4)cc3)c2cc1OC | 127% | 92% | 125% | 57% | 107% | 99% | 110% | 90% | 101% | 100% | 102% | 101% | 106% | 101% | 106% | 110% | 60% | 11% | 110% | 70% |
| CCc1nc(-c2ccc(OC)cc2)[nH]c1-c1ccncc1 |  |  |  |  |  |  | 100% | 105% | 113% | 103% | 104% | 106% | 102% | 105% | 126% | 123% |  |  | 100% |  |
| O=C1c2ccccc2-c2nc3nnnn3nc21 | 129% | 108% |  |  |  |  | 111% |  | 103% |  | 114% | 83% | 109% | 83% | 112% | 100% | 109% | 104% |  |  |
| CC(C)(C)c1cc(C=C(C#N)C#N)cc(Br)c1O | 112% |  | 105% | 102% | 105% | 104% | 110% | 113% | 105% |  | 116% | 110% | 103% | 114% |  | 54% | 107% | 83% | 111% |  |
| COc1ccc2c(c[n+](C)c3c4cc5c(cc4ccc23)OCO5)c1OC |  | 83% | 130% | 76% | 99% | 91% | 80% | 121% | 91% | 67% | 100% | 64% |  |  | 81% | 63% |  | 90% |  | 87% |
| CC(C)[C@H](CO)Nc1nc(Nc2cccc(Cl)c2)c2ncn(C(C)C)c2n1 | 45% | 9% | 83% | 3% | 68% | 11% |  | 73% |  |  |  |  | 90% | 97% |  |  |  | 58% | 98% | 90% |
